Bioassay records: PubChem BioAssay, several laboratories
CYP2C9 act: increases human cytochrome P450 2C9 activity. recombinant CYP2C9, luciferin-H conversion, luminescence; active compounds read high; factor 1 = untreated enzyme, 0 = blocked. activation factor at 5 µM. AID 1024. hit rate 1.4% among 96,000;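 active = activation factor of 2 or more for CYP2C9 at a 5 µM dose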;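 also: 0 = sulfaphenazole-blocked wells and 1 = vehicle-only wells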
Target sequence (P11712 whole entry, looked up): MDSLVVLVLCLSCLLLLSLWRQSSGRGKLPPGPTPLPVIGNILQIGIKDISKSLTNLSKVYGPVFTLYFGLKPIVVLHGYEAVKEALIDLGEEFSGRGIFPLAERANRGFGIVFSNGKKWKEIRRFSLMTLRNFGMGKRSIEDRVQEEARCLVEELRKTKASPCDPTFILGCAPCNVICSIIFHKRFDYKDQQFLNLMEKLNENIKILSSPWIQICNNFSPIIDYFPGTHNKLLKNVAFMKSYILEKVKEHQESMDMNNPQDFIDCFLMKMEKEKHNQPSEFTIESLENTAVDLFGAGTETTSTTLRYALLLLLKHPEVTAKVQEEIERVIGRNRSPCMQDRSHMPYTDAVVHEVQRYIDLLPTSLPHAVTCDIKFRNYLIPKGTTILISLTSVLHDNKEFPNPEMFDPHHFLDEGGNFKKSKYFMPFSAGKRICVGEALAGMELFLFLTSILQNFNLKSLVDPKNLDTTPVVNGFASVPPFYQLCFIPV
CYP2C19 act: cytochrome P450 2C19 (human) activation. recombinant CYP2C19, luciferin-H EGE luminescence; active compounds read high; 0 = fully inhibited enzyme, 1 = untreated enzyme. activation factor at 5 µM. 96,000 tested, under 10 active. P33261;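 active = activation factor of at least 2 at 5 µM in the primary screen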;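 also: 0 = wells with 2.5 mM tranylcypromine and 1 = vehicle-only wells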
sEH inhibitor: blocks human soluble epoxide hydrolase activity; P34913; recombinant human sEH enzymatic activity assay; inhibition, % at 2 µM; hit rate 0.34% among 91,000; in the data active = inhibition above about 80%
CYP2C19 inh: inhibitors of human CYP2C19 | hit rate 21% among 96,000 | CYP2C19 Supersomes, luciferin-H EGE luminescence, 30 min | AID 778 | inhibition, % at 5 µM;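 active = CYP2C19 inhibition above a set limit at 5 µM in the primary screen, cut at about 50% in these data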;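 also: plate controls were negative control wells for no effect and 2.5 mM tranylcypromine positive control for full effect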
CYP2C9 inh: human CYP2C9 inhibition | CYP2C9 Supersomes, luciferin-H conversion, luminescence | hit rate 20% among 96,000 | inhibition, % at 5 µM;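 active = blocking of liver enzyme CYP2C9 beyond about 50% at 5 µM, limit read from the data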
sEH act: increases human soluble epoxide hydrolase activity; P34913; purified human sEH enzymatic activity, activator screen; activation, % at 2 µM; hit rate 0.04% among 91,000; AID 717; in the data active = activation above about 37%
* = called active by the depositor; / = not tested or not shown. Most compounds without a hit are left out; they make up all but 27% or so of the library.

SMILES	CYP2C9 act	CYP2C19 act	sEH inhibitor	CYP2C19 inh	CYP2C9 inh	sEH act
COc1cc(C2c3c(-c4ccccc4)n[nH]c3C(=O)N2c2ccc(C(=O)O)cc2)ccc1O (configuration not stated)	1.1	1.1	-4	-8	-9	5
Nc1ccc(C(=O)N/N=C\c2cc(N=Nc3cccc4ccccc34)ccc2O)cc1	0.9	0.9	6	12	14	-3
O=[N+]([O-])c1ccccc1/C=N/N1CCN(c2ccc(Cl)cc2)CC1	1.5	0.6	17	36	-48	-14
Cc1ccc(S(=O)(=O)CC(=O)Nc2ccc(S(=O)(=O)Nc3onc(C)c3C)cc2)cc1	0.3	1.1	-15	-6	67*	12
COc1ccc(NC(=O)Cc2ccc(Cl)cc2)cc1NC(=O)c1ccco1	0.4	0.3	-9	74*	65*	9
COC(=O)c1ccc(COC(=O)CCc2nc(-c3ccccc3)c(-c3ccccc3)o2)cc1	0.1	0.3	-1	67*	86*	4
O=C(c1ccc(CN2CCOCC2)cc1)N1CCC(Cc2ccccc2)CC1	0.3	0.3	/	66*	71*	/
O=C1Nc2ccccc2S/C1=C/Nc1cccc(Cl)c1	1	1	3	-1	5	-2
O=C(NCc1ccco1)Nc1ccc(Br)cc1Cl	0.5	0.5	20	47	53*	-20
CC(C)CC(=O)N1CCN(C(=O)CCC2CCCC2)CC1	0.9	0.8	4	20	8	-5
C=CCn1c(CNc2ccccc2)nnc1SCC(=O)N/N=C/c1ccccc1O	0.9	1	6	-4	10	-4
COc1ccc(NC(=O)C2CCCN2c2ccc(OC)c(OC)c2)cc1OC (configuration not stated)	0.7	0.8	/	22	32	/
CCC(C(=O)NC1CCCC1)N(C(=O)Cn1nnc(-c2ccc(C)o2)n1)C(C)(C)C (configuration not stated)	0.8	0.7	/	27	19	/
CCOCC(=O)Nc1nc(-c2ccccc2)c(CC)s1	0.7	1	-3	-1	31	6
CC(C(=O)Nc1cccnc1)N1C(=O)C2C3C=CC(C3)C2C1=O (configuration not stated)	1	1	2	4	0	0
CSCC[C@H](NC(=O)OC(C)(C)C)c1nnc(SCc2ccccc2)o1	0.4	0.2	6	79*	60*	-6
C=CCOC(=O)c1ccc(-n2cncn2)nc1	0.7	0.2	-5	80*	31	6
O=C(NCc1cccs1)c1ccc2c(c1)OCCO2	0.9	1	4	4	6	-5
Cn1c(NC(=O)C2CCCO2)cc(=O)n(C)c1=O (configuration not stated)	0.3	0.8	/	23	66*	/
Cc1cccc(OCCCCCn2ccnc2)c1C	0	0	-4	100*	100*	3
O=C(O)c1ccccc1NS(=O)(=O)c1ccc2c3c(cccc13)C(=O)N2	0	0.8	/	21	97*	/
COc1cccc(-c2nnc(SCC(=O)N3CCOCC3)o2)c1	0.9	1.1	1	-9	10	0
Cc1ccc(S(=O)(=O)N2CCCCC2C(=O)N2CCN(C)CC2)cc1 (configuration not stated)	0.8	1	2	1	18	-2
Cc1ccc(S(=O)(=O)Nc2nc3ccccc3nc2NCc2ccco2)cc1	0	0.8	6	19	99*	-6
CC1(C)N=C(SCC(=O)Nc2ccc(Cl)cc2Cl)C(c2ccccc2)=N1	0.4	0.5	-2	55*	62*	2
SMILES	CYP2C9 act	CYP2C19 act	sEH inhibitor	CYP2C19 inh	CYP2C9 inh	sEH act
CCOCCOC(=O)c1[nH]c2c(c1C)C(=O)CC(c1ccc(N(C)C)cc1)C2 (configuration not stated)	0.1	0.6	-5	38	85*	5
CC(C)COC(=O)Cn1cnc2ccc(Br)cc2c1=O	0.4	0.1	0	91*	56*	3
Cc1ccc(-c2nc(CS(=O)(=O)CC(=O)N3CCCCCC3)c(C)o2)cc1	0.3	0.4	/	56*	75*	/
CC(=O)c1cccc(NC(=O)CCNS(=O)(=O)c2cccc3nsnc23)c1	1.1	0.9	10	5	-9	-8
c1ccc(COc2ccc(CNn3cnnc3)cc2)cc1	0.8	0.8	7	25	24	-6
O=C(Nc1nccs1)c1ccc(COc2ccc(F)cc2)o1	0.9	0.9	11	14	10	-11
O=C(c1ccccc1)N1CCCCC(S(=O)(=O)c2ccc3ccccc3c2)C1=O (configuration not stated)	1.6	0.5	2	54*	-62	-1
CCOC(=O)N1CCN(C(=O)C(c2ccccc2)c2ccccc2)CC1	0.5	0.6	4	40	49	-1
Cc1cc2ncn(-c3ncnc4scc(-c5ccccc5)c34)c2cc1C	0.8	0.7	6	26	16	-7
CC1CN(C)C(C)CC1NCc1ccc2c(c1)OCO2 (configuration not stated)	0.9	0.9	/	14	5	/
CCCn1c(NC(=O)c2ccc(Cl)c(S(=O)(=O)N3CCCC3)c2)nc2ccccc21	0.2	0.2	-8	83*	84*	9
CN(c1ccc(C(=O)NCC2CCCO2)cc1)S(C)(=O)=O (configuration not stated)	1	1	-7	-1	-1	5
CC(C)C1C(c2ccccc2)N(C)C(c2ccccc2)CC1(O)c1ccccc1 (configuration not stated)	1.1	1	4	-2	-5	-3
Cc1occc1C(=O)NCCCc1ccccc1	0.7	0.6	12	40	26	-12
COc1ccccc1CN1C(=S)SC(C)(C)C1NO (configuration not stated)	0.3	0.1	-9	91*	68*	4
CC(C)(Oc1ccc(Cl)cc1)C(=O)NC1CCSC1=O (configuration not stated)	/	/	5	/	/	-6
CCCN(CCC)S(=O)(=O)c1ccc(NC(=O)COc2ccccc2)cc1	0	0.1	12	87*	99*	-14
O=S(=O)(c1cccc2cccnc12)N1CCN(c2ccccc2)CC1	2.8*	0	10	99*	-178	-11
CCCOc1ccc(C2C(C(=O)OC)=C(C)N=C3SCCC(=O)N32)cc1OCC (configuration not stated)	0.6	0.8	-4	23	38	7
COc1ccccc1C(=O)Nc1ccc(N2CCN(S(C)(=O)=O)CC2)cc1	1.8	0.5	-8	53*	-81	7
CCOC(=O)Cc1csc(NC(=O)COc2ccc(OC)cc2)n1	0.8	1	-3	3	16	2
Oc1ccc(C2=Nn3c(nnc3-c3ccco3)SC2)cc1O	0.9	0.7	-7	29	11	7
Cc1nc(=O)c(-c2ccccc2)c(C)n1-c1ccc(O)cc1	1	0.5	5	54*	-2	-5
O=C(O)C1[C@H]2C(=O)N(C3CCCC3)C[C@]23C=C[C@H]1O3 (some centres not stated)	1	1	-8	3	4	8
